Data reported in PubChem BioAssay (Tox21).
Results filed as inconclusive are left out. Activity calls are given as the source filed them. Unless noted, calls follow the shape of the dose curve; as a rule, active = well fitted curve in the direction sought with a large enough effect in the repeat runs; inconclusive = weak or mixed curves; inactive = no such curve, though single readings can be large; an effect the other way counts as inactive or inconclusive.

How the values were obtained:
[1] = qHTS assay to identify small molecule that activate the aryl hydrocarbon receptor (AhR) signaling pathway - cell viability counter screen (AID 743086); also: nearly all actives have a fitted effect of over 45% in size; also: potency is read from the fitted curve at half-maximal effect;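 as to viability change, negative = cytotoxic: HepG2 liver cells carrying the AhR DRE luciferase reporter; series mostly up to about 70 µM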
Outline: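 HepG2-AhR-luc (HG2L7.5c1) cells, 4000/well, treated 24 h at 37 C with compound; viability measured as CellTiter-Fluor fluorescence after 30 min in the same wells as the luciferase read.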

[2] = qHTS assay for small molecule agonists of the antioxidant response element (ARE) signaling pathway - cell viability counter screen (AID 743203; calls by dose curve; also: nearly all actives have a fitted effect of over 55% in size; also: potency is read from the fitted curve at half-maximal effect)
Outline: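 HepG2 cells carrying ARE-driven beta-lactamase; 2,000 cells/well; 5 hrs plating; compound pinned from DMSO; 16 hrs 37C/5% CO2; CellTiter-Glo added; 30 min RT; luminescence.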

[3] = qHTS assay for small molecule activators of the heat shock response signaling pathway - cell viability counter screen (AID 743209); also: nearly all actives have a fitted effect of over 50% in size
Outline: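 Luminescence from CellTiter-Glo, added after the beta-lactamase FRET read, gave the viability signal. Cells were HSE-bla HeLa treated with DMSO-dissolved compounds for 5 h at 37 C following overnight plating.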

[4] = qHTS assay to identify small molecule antagonists of the peroxisome proliferator-activated receptor delta (PPARd) signaling pathway - cell viability counter screen (AID 743213); also: nearly all actives have a fitted effect of over 50% in size; also: potency is read from the fitted curve at half-maximal effect
Outline: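 Cytotoxicity counter screen: CellTiter-Glo luminescence read 30 min after addition, in the same wells as the reporter assay. There, PPARd UAS-bla HEK293H cells (3000/well) were treated 17 h at 37 C with compound and 300 nM L165041.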

[5] = qHTS assay to identify small molecule agonists of the farnesoid-X-receptor (FXR) signaling pathway - cell viability counter screen (AID 743218); also: nearly all actives have a fitted effect of over 45% in size
Outline: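 HEK 293T FXR-bla cells; 5 h pre-incubation, 16 h compound exposure at 37 C; LiveBLAzer substrate 2 h RT, then CellTiter-Glo 30 min RT, luminescence.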

[6] = qHTS assay to identify small molecule antagonists of the farnesoid-X-receptor (FXR) signaling pathway - cell viability counter screen (AID 743221; active = well fitted cell-killing curve with a large enough effect in the repeat runs, not every such curve was filed as active; also: nearly all actives have a fitted effect of over 50% in size)
Outline: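 In GeneBLAzer FXR-UAS-bla HEK 293T cells stimulated with 50 uM chenodeoxycholic acid (final), compounds acted for 16 h at 37 C. Viability was assessed afterwards by CellTiter-Glo luminescence.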

[7] = target: Vitamin D3 receptor (Homo sapiens) (UniProt P11473); assay: qHTS assay to identify small molecule antagonists of the vitamin D receptor (VDR) signaling pathway (AID 743223; active = well fitted inhibition curve with a large enough effect in the signal ratio in the repeat runs, not every such curve was filed as active; the % refers to the signal ratio)
Sequence of Vitamin D3 receptor (Homo sapiens) (P11473 whole entry, looked up): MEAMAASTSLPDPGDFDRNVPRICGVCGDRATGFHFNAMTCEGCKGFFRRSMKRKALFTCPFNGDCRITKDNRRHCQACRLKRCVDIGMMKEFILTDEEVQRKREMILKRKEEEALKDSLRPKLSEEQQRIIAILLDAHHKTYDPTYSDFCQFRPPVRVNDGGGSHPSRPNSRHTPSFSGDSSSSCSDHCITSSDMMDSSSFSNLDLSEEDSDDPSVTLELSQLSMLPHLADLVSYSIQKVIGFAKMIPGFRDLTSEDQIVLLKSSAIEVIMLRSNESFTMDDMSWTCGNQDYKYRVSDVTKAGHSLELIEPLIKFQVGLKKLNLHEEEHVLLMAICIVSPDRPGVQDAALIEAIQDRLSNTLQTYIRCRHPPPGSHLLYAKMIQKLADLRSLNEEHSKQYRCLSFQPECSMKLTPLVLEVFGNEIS
Outline: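 Agonist 1alpha,25-dihydroxyvitamin D3 (3 nM in well) was added with each compound to VDR-bla cells preincubated 4 h. Cells stood 16 h at 37C, then FRET substrate 2 h at room temperature; fluorescence intensity recorded.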

[8] = target: Peroxisome proliferator-activated receptor gamma (Homo sapiens) (UniProt P37231); assay: qHTS assay to identify small molecule antagonists of the peroxisome proliferator-activated receptor gamma (PPARg) signaling pathway (AID 743191; calls by dose curve; also: series mostly up to about 63 µM; nearly all actives have a fitted effect of over 30% in size)
Sequence of Peroxisome proliferator-activated receptor gamma (Homo sapiens) (P37231 whole entry, looked up): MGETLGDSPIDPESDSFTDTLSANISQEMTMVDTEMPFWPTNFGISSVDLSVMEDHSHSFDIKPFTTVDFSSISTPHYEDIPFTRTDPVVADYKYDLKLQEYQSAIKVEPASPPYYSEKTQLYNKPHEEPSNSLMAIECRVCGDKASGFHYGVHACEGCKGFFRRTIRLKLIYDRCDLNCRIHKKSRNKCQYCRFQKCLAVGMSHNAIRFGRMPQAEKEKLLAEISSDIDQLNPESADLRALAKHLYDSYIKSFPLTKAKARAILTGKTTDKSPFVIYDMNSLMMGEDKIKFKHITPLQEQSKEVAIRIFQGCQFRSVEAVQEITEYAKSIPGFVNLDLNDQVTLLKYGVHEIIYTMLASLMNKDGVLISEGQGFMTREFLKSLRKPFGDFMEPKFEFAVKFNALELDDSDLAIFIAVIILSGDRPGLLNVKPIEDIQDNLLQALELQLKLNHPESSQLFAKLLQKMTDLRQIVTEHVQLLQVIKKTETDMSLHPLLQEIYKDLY
Outline: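 GeneBLAzer PPARg UAS-bla HEK293H cells, 5 h post-plating, exposed to compounds 17 h at 37C. LiveBLAzer B/G FRET substrate added for 1 h at room temperature; beta-lactamase reporter read by fluorescence intensity.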

[9] = qHTS assay to identify small molecule antagonists of the peroxisome proliferator-activated receptor gamma (PPARg) signaling pathway - cell viability counter screen (AID 743194); also: nearly all actives have a fitted effect of over 55% in size
Outline: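 Cytotoxicity counter screen in PPARg-bla HEK293H cells, same wells as reporter assay. Compounds plus 50 nM rosiglitazone (final) for 17 h at 37 C, then viability read by CellTiter-Glo luminescence.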

[10] = qHTS assay for small molecule agonists of the antioxidant response element (ARE) signaling pathway (AID 743202; active = well fitted activation curve with a large enough effect in the signal ratio in the repeat runs, not every such curve was filed as active; the % refers to the signal ratio)
Outline: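 ARE-bla HepG2 cells (beta-lactamase reporter under the antioxidant response element), plated 5 hours, then exposed to compounds 16 hours at 37 C. LiveBLAzer B/G FRET substrate added for 2 hours at room temperature; fluorescence intensity read.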

[11] = qHTS assay for small molecule activators of the heat shock response signaling pathway (AID 743210; active = well fitted activation curve with a large enough effect in the signal ratio in the repeat runs, with a control signal flat, not every such curve was filed as active; the % refers to the signal ratio; also: series mostly up to about 63 µM)
Outline: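 HSE-bla HeLa cells (beta-lactamase reporter under heat shock response elements), plated overnight, then exposed to compounds 5 h at 37 C; LiveBLAzer B/G FRET substrate added, 2.5 h at room temperature, fluorescence intensity read.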

[12] = qHTS assay to identify small molecule agonists of the peroxisome proliferator-activated receptor delta (PPARd) signaling pathway - cell viability counter screen (AID 743211); also: nearly all actives have a fitted effect of over 55% in size
Outline: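 Luminescent ATP viability assay (CellTiter-Glo, 30 min RT) in UAS-bla HEK293H cells carrying the PPAR delta reporter construct, 3000 cells/well, after a 17 h compound treatment at 37 C.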

[13] = target: Vitamin D3 receptor (Homo sapiens) (UniProt P11473); assay: qHTS assay to identify small molecule agonists of the vitamin D receptor (VDR) signaling pathway (AID 743222; calls by dose curve)
Outline: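 VDR-bla cells, 2,000/well; 4 h preincubation 37C; cpd (DMSO) 16 h; LiveBLAzer B/G substrate 2 h RT; fluorescence intensity read.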

[14] = target: Bile acid receptor (Homo sapiens) (UniProt Q96RI1); assay: qHTS assay to identify small molecule agonists of the farnesoid-X-receptor (FXR) signaling pathway (AID 743220; active = well fitted activation curve with a large enough effect in the signal ratio in the repeat runs, not every such curve was filed as active; the % refers to the signal ratio)
Sequence of Bile acid receptor (Homo sapiens) (Q96RI1 whole entry, looked up): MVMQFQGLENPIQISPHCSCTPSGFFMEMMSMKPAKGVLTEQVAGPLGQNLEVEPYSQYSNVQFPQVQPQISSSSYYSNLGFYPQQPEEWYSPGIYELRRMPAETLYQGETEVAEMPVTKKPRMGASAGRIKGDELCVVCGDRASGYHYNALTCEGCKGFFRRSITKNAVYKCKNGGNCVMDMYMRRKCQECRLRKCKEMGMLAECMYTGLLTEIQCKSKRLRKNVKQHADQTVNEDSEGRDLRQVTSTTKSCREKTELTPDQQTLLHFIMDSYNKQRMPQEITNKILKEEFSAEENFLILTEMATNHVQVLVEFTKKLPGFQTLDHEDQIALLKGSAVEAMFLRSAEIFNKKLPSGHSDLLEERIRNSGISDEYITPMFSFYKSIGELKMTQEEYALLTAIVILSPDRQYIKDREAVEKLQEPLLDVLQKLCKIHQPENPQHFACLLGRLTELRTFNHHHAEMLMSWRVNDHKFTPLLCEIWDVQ
Outline: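 Beta-lactamase reporter under UAS control in GeneBLAzer FXR HEK 293T cells (5000/well) measured with LiveBLAzer FRET substrate after 2 h at room temperature. Compound exposure lasted 16 h at 37C.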

[15] = target: Peroxisome proliferator-activated receptor delta (Homo sapiens) (UniProt Q03181); assay: qHTS assay to identify small molecule agonists of the peroxisome proliferator-activated receptor delta (PPARd) signaling pathway (AID 743212; calls by dose curve)
Sequence of Peroxisome proliferator-activated receptor delta (Homo sapiens) (Q03181 whole entry, looked up): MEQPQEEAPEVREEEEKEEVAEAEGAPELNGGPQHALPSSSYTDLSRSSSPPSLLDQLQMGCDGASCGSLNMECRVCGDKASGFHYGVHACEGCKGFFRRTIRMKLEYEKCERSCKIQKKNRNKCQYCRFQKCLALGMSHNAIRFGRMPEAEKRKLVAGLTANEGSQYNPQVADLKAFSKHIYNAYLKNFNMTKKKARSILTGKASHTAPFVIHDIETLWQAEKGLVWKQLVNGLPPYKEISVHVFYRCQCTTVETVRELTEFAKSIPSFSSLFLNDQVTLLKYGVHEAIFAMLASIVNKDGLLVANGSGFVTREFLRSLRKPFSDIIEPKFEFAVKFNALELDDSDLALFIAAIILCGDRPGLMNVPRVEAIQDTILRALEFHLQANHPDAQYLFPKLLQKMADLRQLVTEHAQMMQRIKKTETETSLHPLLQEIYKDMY
Outline: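 GeneBLAzer UAS-bla HEK293H cells carrying a PPARδ construct were exposed to compounds at 37 °C. Beta-lactamase activity was read by FRET fluorescence after 2 h at room temperature with LiveBLAzer B/G substrate.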

[16] = target: Peroxisome proliferator-activated receptor delta (Homo sapiens) (UniProt Q03181); assay: qHTS assay to identify small molecule antagonists of the peroxisome proliferator-activated receptor delta (PPARd) signaling pathway (AID 743215; active = well fitted inhibition curve with a large enough effect in the signal ratio in the repeat runs, not every such curve was filed as active; the % refers to the signal ratio;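 also: cells stimulated with agonist L165041 at 300 nM final during compound exposure; series mostly up to about 62 µM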)
Outline: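 Read-out is beta-lactamase FRET fluorescence, measured 2 h after substrate addition at room temperature. Beforehand, UAS-bla HEK293H cells carrying the PPARd reporter were exposed to compounds with L165041 at 300 nM final for 17 h at 37 C.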

[17] = target: Bile acid receptor (Homo sapiens) (UniProt Q96RI1); assay: qHTS assay to identify small molecule antagonists of the farnesoid-X-receptor (FXR) signaling pathway (AID 743217; active = well fitted inhibition curve with a large enough effect in the signal ratio in the repeat runs, not every such curve was filed as active; the % refers to the signal ratio)
Outline: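 HEK 293T FXR-UAS-bla, 5000 cells/well; compound + CDCA 50 uM final; 16 h, 37 °C; B/G FRET substrate 2 h RT; fluorescence.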
% is scaled to controls: 0 for no effect and ±100 for the full control effect.

CCC(C)(C)CC
inactive: Potency [1] | Potency [2] | Potency [3] | Potency [5] | Potency [6] | outcome [7]
active: Potency [4] 51.3 µM

COCCCN1CCC(NC(=O)c2cc(Cl)c(N)c3c2OCC3)CC1
inactive: Potency [8] | Potency [9] | Potency [10] | Potency [2] | Potency [3] | Potency [11] | Potency [12] | Potency [4] | Potency [5] | Potency [6] | Potency [13]

COc1cc2nc(N3CCN(C(=O)C4COc5ccccc5O4)CC3)nc(N)c2cc1OC (configuration not stated)
inactive: Potency [1] | Potency [9] | Potency [10] | Potency [3] | Potency [11] | Potency [4] | Potency [14] | Potency [6] | Potency [13] | outcome [7]
active: Potency [2] 29.8 µM

CN1Cc2cc(C(=O)N3CCC(C4CCNCC4)CC3)ccc2NC(CC(=O)O)C1=O (configuration not stated)
inactive: Potency [9] | Potency [10] | Potency [2] | Potency [3] | Potency [11] | Potency [12] | Potency [15] | Potency [4] | Potency [16] | Potency [5] | Potency [6]

NS(=O)(=O)c1ccc(N2CCCCS2(=O)=O)cc1
inactive: Potency [9] | Potency [10] | Potency [2] | Potency [11] | Potency [12] | Potency [4] | Potency [17] | Potency [5] | Potency [14] | Potency [13]

O=C(NCC1CN(c2ccc(N3CCOCC3=O)cc2)C(=O)O1)c1ccc(Cl)s1 (configuration not stated)
inactive: Potency [9] | Potency [10] | Potency [2] | Potency [3] | Potency [11] | Potency [12] | Potency [15] | Potency [16] | Potency [5] | Potency [6] | Potency [13]

CN(C)c1ccc(/C=C/c2ccc([N+](=O)[O-])cc2)cc1
inactive: viability change, negative = cytotoxic [1] 24.5% [at 8.47 µM] | activity change, negative = cytotoxicity [9] 9.25% [at 5.95 µM] | activation [10] -18.5% [at 8.36 µM] | viability change, negative = cytotoxic [2] 0.634% [at 8.36 µM] | activity change, negative = cytotoxicity [3] -1.13% [at 5.95 µM] | activation [11] 0.443% [at 5.95 µM] | activity change, negative = cytotoxicity [12] -8.61% [at 5.95 µM] | viability change, negative = cytotoxic [4] 1.68% [at 6.26 µM] | viability change, negative = cytotoxic [5] -8.77% [at 5.95 µM] | activation [14] -3.79% [at 5.95 µM] | activity change, negative = cytotoxicity [6] -0.888% [at 5.95 µM] | activity change, negative = inhibition [7] -22.2% [at 6.95 µM]

CC(C)(O)c1ccc(CNC(=O)c2cccnc2Oc2ccc(F)cc2)cc1
inactive: Potency [1] | Potency [9] | Potency [2] | Potency [3] | Potency [11] | Potency [15] | Potency [4] | Potency [16] | Potency [5] | Potency [6]

CC(C)Cc1ccc(C(C)C(=O)OCc2ccccn2)cc1 (configuration not stated)
inactive: Potency [8] | Potency [9] | Potency [10] | Potency [2] | Potency [3] | Potency [11] | Potency [12] | Potency [15] | Potency [4] | Potency [16] | Potency [17] | Potency [5] | Potency [14] | Potency [13] | outcome [7]

COc1cc2c(cc1OC)C(C(C(=O)N(CCc1ccc(OC)c(OC)c1OC)CCc1ccc(OC)c(OC)c1OC)c1ccccc1)=NCC2 (configuration not stated)
active: Potency [1] 8.41 µM
inactive: Potency [2] | Potency [3] | Potency [11] | Potency [12] | Potency [15] | Potency [4] | Potency [16] | Potency [6]
